Among the data in PubChem BioAssay (NCI) are growth values, retold here.

The panel holds about 83,000 compounds, 20% with a hit somewhere; the sample as a whole holds those more often.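 For each line, cells grew in 96-well plates with the test compound present at a single concentration for 48 hours.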 Values without a mark were called inactive. The source made the active and inactive calls. How the source made its calls: active means growth percent below 10; inactive means the rest.

What all share (test): NCI-60 one-dose screen, 48 h (100 = growth as untreated, 0 = no growth, -100 = all killed)
Conditions in all cases: 10 µM unless noted

Assay [1] has as its system SK-MEL-2 melanoma.
Assay [2] concerns EKVX NSCLC.
The subject of assay [3] is SN12C renal.
The test system of assay [4] is UO-31 renal.
Assay [5] has as its system ACHN renal.
Assay [6] relates to CAKI-1 renal.
For assay [7], the system named is A498 renal.
Assay [8] relates to CCRF-CEM leukemia.
Assay [9] relates to MOLT-4 leukemia.
The test system of assay [10] is SR leukemia.
Assay [11] relates to RPMI-8226 leukemia.
Assay [12] relates to OVCAR-8 ovarian.
For assay [13], the system named is OVCAR-5 ovarian.
Assay [14] relates to OVCAR-4 ovarian.
The subject of assay [15] is SK-OV-3 ovarian.
Assay [16] has as its system IGROV1 ovarian.
In assay [17] the test system is OVCAR-3 ovarian.
Assay [18] deals with HS 578T breast.
Assay [19] relates to NCI/ADR-RES ovarian.

For `NS(=O)(=O)c1ccc(-n2ncc3c(N/N=C/c4ccccc4)ncnc32)cc1`, the growth in [1] is 70.5%; in assay [2], 108%; in assay [3] it was 93%; in [4] it was 68.8%; in [5], 94.7%; in assay [6], 53.4%. For the same compound, the growth in [7] is 111%; in assay [8] it was 84.6%; in assay [9] it was 71.4%; in assay [10] it was 50.8%; in assay [11] it was 83.4%; in assay [12] it was 55.5%. Moreover, the growth is 97.2% in assay [13]; 54.3% in assay [14]; 107% in assay [15]; 76.5% in [16]; 99.9% in [17]; 113% in assay [18]. Also, the growth in assay [19] is 87.6%.
For the compound `NS(=O)(=O)c1cc(C2(O)NC(=O)c3ccccc32)ccc1Cl` (centres undefined), the growth in assay [1] is 113%; in assay [2] it was 108%; in [3], 101%; in assay [4], 76.4%; in assay [5] it was 90.7%; in assay [6], 93.9%. In addition, the growth in [7] was 129%; in assay [8], 98.9%; in assay [9] it was 93.6%; in assay [10], 91.9%; in assay [11], 93.2%; in [12] it was 103%. Moreover, the growth in assay [13] is 99.1%; in assay [14] it was 112%; in [15], 108%; in assay [16], 97.1%; in assay [17], 123%; in assay [18] it was 118%. In addition, in assay [19], the growth is 107%.
`O=C(COc1ccc(/C=C2\Oc3ccc4ccccc4c3C2=O)cc1)c1ccc(Cl)cc1`: the growth is 73.8% in assay [1]; 103% in assay [2]; 98.9% in assay [3]; 5.25% (active) in assay [4]; 107% in assay [5]; 98.8% in [6]. Besides, the growth is 155% in assay [7]; -26.9% (active) in [8]; 33.8% in [9]; 26.8% in assay [10]; 62.1% in assay [11]; 100% in assay [12]. Besides, the growth in [13] is 113%; in assay [14], 94.6%; in assay [15] it was 104%; in assay [17] it was 127%; in assay [18], 91.7%.
Take `C/C=C(/C(=C/C)c1ccc(O)cc1)c1ccc(O)cc1`: the growth in assay [1] is 44.9%; in assay [2], 35.7%; in assay [3] it was 42.8%; in assay [4], 38.1%; in assay [5] it was 38.4%; in [6], 42.1%. Moreover, the growth in assay [7] was 31.4%; in [8], 17.1%; in assay [9], 34%; in [10], 15.5%; in assay [11] it was 18.3%; in assay [12], 48.3%. For the same compound, the growth is 50.1% in assay [13]; 58.6% in assay [14]; 10.7% in [15]; 36.2% in [16]; -1.49% (active) in [17]; 25.6% in assay [18]. Further, the growth in [19] was 24.3%.
On to `CCSc1nc(-c2cccs2)n2nc(-c3ccco3)cc2n1`, for which the growth in assay [1] was 105%; in [2] it was 81.3%; in assay [3] it was 89.7%; in assay [4], 79.7%; in assay [5], 94.1%; in assay [6], 86.3%. The growth was 94.4% in assay [7]; 88.7% in [8]; 115% in assay [9]; 92.7% in assay [10]; 53.9% in assay [11]; 99.8% in [12]. Further, the growth in assay [13] is 97.3%; in assay [15] it was 106%; in [16], 87.5%; in assay [17], 112%; in assay [18], 108%; in assay [19], 103%.
Take `NS(=O)(=O)c1cc2c(cc1Cl)NC=NS2(=O)=O`: the growth in [1] was 103%; in assay [2] it was 107%; in assay [3], 100%; in assay [4], 82.1%; in assay [5], 98.9%; in assay [6] it was 96.3%. For the same compound, the growth in assay [7] is 110%; in assay [8], 97.6%; in [9], 103%; in assay [10], 96.1%; in [11] it was 104%; in [12], 102%. In addition, the growth in [13] is 100%; in assay [14], 107%; in [15], 110%; in assay [16], 109%; in assay [17], 117%; in [18], 118%. In assay [19], the growth is 108%.
In the case of `Nc1ccn(C2O[C@H](CO)[C@@H](O)[C@@H]2O)c(=O)n1` (some centres undefined), the growth in assay [1] was 88.3%; in assay [2], 91.8%; in assay [3] it was 37.1%; in assay [4], 1.02% (active); in assay [5], 0.769% (active); in assay [6], 12.4%. Moreover, the growth in assay [7] was 66.8%; in assay [8], 6.02% (active); in [9], 13.6%; in [10], 9.93% (active); in assay [11], 64.4%; in [12], 34%. The growth in [13] is 70.1%; in assay [14] it was 83.4%; in [15], 55.6%; in [16], 51.9%; in assay [17] it was 67.6%; in assay [18], 107%. For the same compound, in assay [19], the growth is 34.6%.
As to `CSc1nc2nc3c(c(-c4ccc(C)cc4)c2c(=O)[nH]1)CN(C)C/C3=C\c1ccc(C)cc1`, the growth in [1] is 112%; in [2], 83.5%; in [3], 102%; in assay [4], 86.1%; in assay [5], 94.9%; in assay [6], 93.7%. In addition, the growth was 85.6% in [7]; 85.2% in assay [8]; 87.2% in [9]; 86.9% in assay [10]; 84.2% in [11]; 105% in assay [12]. For the same compound, the growth in assay [13] is 115%; in assay [14], 92.8%; in assay [15], 112%; in [16] it was 96.8%; in assay [17], 116%; in [18] it was 95.8%. In addition, the growth in assay [19] was 94.7%.
